Many of the other results were omitted from the sample, so hits are more common in it than they were.
nsP2pro inh – Primary qHTS for inhibitors of NSP2Pro chikungunya virus (CHIKV); Polyprotein P1234 (Chikungunya virus (strain S27-African prototype)), Q8JUX6; FRET peptide cleavage, nsP2pro, fluorescence 1 h; Potency, µM (top dose mostly 24.9 µM), hits mostly inhibitors; actives 1.1% (n = 31,000); also: nearly all actives have a fitted effect of over 60% in size
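FRET cleavage of 2.5 uM peptide 2 by 150 nM CHIKV protease domain at pH 8.0 (Tris, Tween 20). Compounds at 7 concentrations (up to 25 uM) preincubated 15 min. Fluorescence read after 1 h at room temperature.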
CHIKV nsP2 cell – Secondary cell base assay for inhibitors of NSP2Pro Chikungunya virus (CHIKV); cell-based CHIKV nsP2 protease reporter assay; shares compounds with nsP2pro inh; Potency, µM (highest dose often 51.1 µM), actives largely listed as inhibitors; actives 10% (n = 450); AID 1964100, 2024; also: nearly all actives have a fitted effect of over 70% in size
NSP2 full ctr – Selectivity profile for inhibitors of NSP2Pro chikungunya virus (CHIKV): Full length NSP2 enzyme counterscreen (CHIKV-NSP2); actives 39% (n = 410); Potency, µM (series often up to 50.7 µM), most hits filed as inhibitors; shares compounds with nsP2pro inh; Full-length CHIKV NSP2 protease enzymatic counterscreen; also: nearly all actives have a fitted effect of over 65% in size
Furin counter – Selectivity profile for inhibitors of NSP2Pro chikungunya virus (CHIKV): Human furin counterscreen | shares compounds with nsP2pro inh | Recombinant human furin enzymatic counterscreen, fluorogenic substrate | Potency, µM (titrated, usually from 50.6 µM), actives largely listed as inhibitors | actives 6% (n = 410)
Target sequence (P09958 whole entry, looked up): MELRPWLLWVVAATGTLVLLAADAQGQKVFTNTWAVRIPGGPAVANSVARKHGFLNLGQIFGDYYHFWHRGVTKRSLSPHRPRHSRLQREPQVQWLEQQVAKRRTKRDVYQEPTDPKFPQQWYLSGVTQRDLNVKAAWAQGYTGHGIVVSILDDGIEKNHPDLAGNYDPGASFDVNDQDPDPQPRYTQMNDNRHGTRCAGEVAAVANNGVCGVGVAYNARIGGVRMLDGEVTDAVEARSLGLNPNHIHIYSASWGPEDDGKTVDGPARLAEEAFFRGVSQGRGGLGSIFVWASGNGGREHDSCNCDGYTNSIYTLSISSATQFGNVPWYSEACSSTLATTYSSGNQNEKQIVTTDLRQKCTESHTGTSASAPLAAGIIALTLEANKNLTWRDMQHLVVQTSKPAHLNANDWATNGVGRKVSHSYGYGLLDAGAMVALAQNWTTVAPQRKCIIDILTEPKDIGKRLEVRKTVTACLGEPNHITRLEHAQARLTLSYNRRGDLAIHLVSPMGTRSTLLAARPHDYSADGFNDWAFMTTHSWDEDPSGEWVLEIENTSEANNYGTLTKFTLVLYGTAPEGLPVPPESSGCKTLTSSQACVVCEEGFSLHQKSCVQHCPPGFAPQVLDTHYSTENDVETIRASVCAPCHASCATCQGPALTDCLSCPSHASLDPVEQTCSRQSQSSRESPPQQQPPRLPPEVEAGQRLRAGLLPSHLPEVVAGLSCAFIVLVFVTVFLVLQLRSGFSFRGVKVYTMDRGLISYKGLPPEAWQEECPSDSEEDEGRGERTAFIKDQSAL
nsP2 NS23 pep – Selectivity profile for inhibitors of NSP2Pro chikungunya virus (CHIKV): Endogenous NS2/3 peptide Counterscreen | shares compounds with nsP2pro inh | Purified CHIKV nsP2 protease, endogenous NS2/3 peptide cleavage | Potency, µM (titrated, usually from 51 µM), most hits filed as inhibitors | actives 34% (n = 410) | AID 1964103, 2024; also: nearly all actives have a fitted effect of over 55% in size
Papain counter – Selectivity profile for inhibitors of NSP2Pro chikungunya virus (CHIKV): Papain Counterscreen; AID 1964104, 2024; shares compounds with nsP2pro inh; Potency, µM (titrated, usually from 51 µM), usual class: inhibitors; actives 5% (n = 410); purified papain protease activity, enzymatic inhibition
nsP2pro confirm – Confirmatory qHTS for inhibitors of NSP2Pro chikungunya virus (CHIKV); shares compounds with nsP2pro inh; CHIKV nsP2 protease enzymatic activity, qHTS; Potency, µM (titrated, usually from 25.5 µM), hits mostly inhibitors; actives 43% (n = 410); also: nearly all actives have a fitted effect of over 75% in size
HCV NS3 4A cs – Selectivity profile for inhibitors of NSP2Pro chikungunya virus (CHIKV): NS34A-HCV Counterscreen; shares compounds with nsP2pro inh; HCV NS3/4A protease biochemical counterscreen; Potency, µM (top dose mostly 50.9 µM), usual class: inhibitors; actives 20% (n = 410); AID 1964106, 2024; also: nearly all actives have a fitted effect of over 55% in size
Numbers stand for hits; [ ] = dose if it differs, or a comment. Calls follow the shape of the full dose curve.

For CC(=O)Nc1sc2c(c1C(O)c1nc3ccccc3s1)CCN(C(C)C)C2 (stereo not drawn) the results were nsP2pro inh inactive.
For CC(C)=CCC1=C(O)c2ccccc2C(=O)C1=O the results were nsP2pro inh inconclusive, CHIKV nsP2 cell inconclusive, NSP2 full ctr inconclusive, Furin counter inactive, nsP2 NS23 pep inconclusive, Papain counter inactive, nsP2pro confirm inactive and HCV NS3 4A cs inactive.
`O=C(Nc1nnc(-c2ccco2)o1)c1ccc(Cl)cc1` gave nsP2pro inh inactive.
CCCCC1CCC(C(=O)Nc2ccc(S(=O)(=O)Nc3nccs3)cc2)CC1 (stereo not drawn) was read as nsP2pro inh inactive.
For CCC1CN(C(=O)N2CCC(C(=O)NCc3cccs3)CC2)c2cc(C)ccc2O1 (stereo not drawn) the results were nsP2pro inh inactive.
For Cc1ccc(SCC(=O)Nc2cccc(-c3nc4cc(Cl)ccc4o3)c2C)cc1 the results were nsP2pro inh inactive.
`C=C(C)C1CCC2(C(=O)O)CCC3(C)C(CCC4C5(C)C(C=O)C(O)C(C)(C)C5CCC43C)C12` (stereo not drawn) gave nsP2pro inh inactive.
`CCCOc1ccc(C(=O)N(Cc2ccc(Cl)cc2)Cc2ccco2)cc1` gave nsP2pro inh inactive.
`O=C(CSc1nc2ccccc2c(=O)n1-c1ccccc1)Nc1ccc2c(c1)CCC2` gave nsP2pro inh inactive.
For CCCCOc1ccc(C(=O)Nc2ccc3c(c2)CCCN3C(=O)c2cccs2)cc1 the results were nsP2pro inh inactive.
CC(=O)O[C@H]1C[C@H](OC(C)=O)[C@]2(C)[C@H](CC[C@@]34O[C@@H]3C3=C(C)C(=O)O[C@@H]3C[C@H]42)C1(C)C was read as nsP2pro inh inactive.
Nc1nc(O)c(C2=C3C(=Nc4ccccc43)C(=O)NCC2)[nH]1 was read as nsP2pro inh inconclusive, CHIKV nsP2 cell inactive, NSP2 full ctr inactive, Furin counter inactive, nsP2 NS23 pep inactive, Papain counter inactive, nsP2pro confirm inactive and HCV NS3 4A cs inactive.
For C=C1C2CCC3C(CCC4[C@@]3(C)CCC[C@@]4(C)C(=O)O)(C2)[C@@H]1OC(=O)/C(C)=C\C (stereo partly drawn) the results were nsP2pro inh 1.36µM, CHIKV nsP2 cell inactive, NSP2 full ctr inactive, Furin counter inactive, nsP2 NS23 pep inactive, Papain counter inactive, nsP2pro confirm inactive and HCV NS3 4A cs inactive.
For CC(C)NCC(O)COc1cccc2ccccc12 (stereo not drawn) the results were nsP2pro inh inactive.
For Cc1cc(C)c(-c2nnc(NC(=O)Nc3ccc4ccccc4c3)s2)c(C)c1 the results were nsP2pro inh inactive.
Cc1ccccc1C(CC(=O)N1CCSCC1)c1ccccc1 (stereo not drawn) was read as nsP2pro inh inactive.
For COc1ccc(-n2c(C)cc(-c3nnc4n3CCCCC4)c2C)cc1 the results were nsP2pro inh inactive.
CCc1ccccc1N(CC)C(=O)c1c(C)oc2ncn(C)c(=O)c12 was read as nsP2pro inh inactive.
For COc1ccc(NC(=O)CCc2nc3c(C)nn(-c4ccc(C)cc4)c3n(C)c2=O)cc1 the results were nsP2pro inh inactive.
`CCOc1ccc(-c2noc(CNC(=O)c3cc(-c4ccco4)[nH]n3)n2)cn1` gave nsP2pro inh 0.79µM, CHIKV nsP2 cell inconclusive, NSP2 full ctr 8.2µM, Furin counter inactive, nsP2 NS23 pep inactive, Papain counter inactive, nsP2pro confirm inconclusive and HCV NS3 4A cs inactive.
`O=C(COc1ccccc1CNc1ccccc1)Nc1ccc(F)cc1` gave nsP2pro inh inactive.
`Cc1cc(-c2cnc(Nc3ccc(F)cc3)c3c2CCO3)ccn1` gave nsP2pro inh inactive.
For Cc1cccc(OCC(=O)N2CCN(Cc3ccc(=O)n(C)c3)CC2)c1 the results were nsP2pro inh inactive.
For CCC1C(=O)OCC1Cc1cncn1C (stereo not drawn) the results were nsP2pro inh inactive.
`C=C1CC23CCC4[C@@](C)(CCC[C@@]4(C)C(=O)O)C2CCC1C3` (stereo partly drawn) gave nsP2pro inh inactive.
For Cc1cc2c(s1)c1cnn(Cc3cc(F)ccc3F)c(=O)c1n2C the results were nsP2pro inh inactive.
`CC(NCc1ccc2c(c1)n(C)c(=O)n2C)c1ccccc1` (stereo not drawn) gave nsP2pro inh inactive.
Screening COc1ccc(C(=O)Nc2ccc(N(C)Cc3ccccc3)c(C(=O)O)c2)cc1 returned nsP2pro inh 5.01µM, CHIKV nsP2 cell inactive, NSP2 full ctr 5.17µM, Furin counter inconclusive, nsP2 NS23 pep 13µM, Papain counter inactive, nsP2pro confirm 7.98µM and HCV NS3 4A cs 3.26µM.
Screening CCSc1ncc(Cl)c(C(=O)Nc2ccc(S(=O)(=O)N(C)c3ccccc3)cc2)n1 returned nsP2pro inh inactive.
O=C(Nc1cccc(F)c1)N1Cc2[nH]cnc2C[C@H]1c1nc(-c2ccncc2)no1 was read as nsP2pro inh inactive.

Screening results from PubChem.
